# In PubChem BioAssay AID1347170 (National Center for Advancing Translational Sciences (NCATS), 2019):
# Records with an inconclusive call do not appear. Unmarked numbers belong to inactive results. Active and inactive are the calls of the source. Calls come from the whole dose curve; as a rule, active = well fitted cell-killing curve with a large enough effect; inconclusive = small, poorly fitted or top-dose-only effect, or another doubt; inactive = flat fitted curve, though single readings scatter.
# Test: Vero cells viability counterscreen for qRT-PCR qHTS assay of selected Zika virus inhibitors
# Conditions: CellTiter-Glo ATP luminescence, 24 h; series mostly up to 41.8 µM; activity change, negative = cytotoxicity: at the top concentration
# From the text: Assay Submitters (PI): Avindra Nath, Ph.D., National Institute of Neurological Disorders and Stroke (NINDS), Bethesda, MD Radhakrishnan Padmanabhan, Ph.D., Georgetown University (GU), Washington D.C. Zika Virus causes congenital defects, including microcephaly and is associated with Guillain-Barre syndrome, eningoencephalitis and myelitis in infected adult. […] Using a target-based approach, we hope to establish a screening paradigm to uncover novel, cell-active NS2B-NS3 protease (Zika Virus) specific inhibitors from NCATS' collection of small molecules using qHTS. […] Four assay panel was created to identify potential Zika Virus inhibitors. Namely, (1) GU unlinked NS2B-NS3 AMC tagged protease qHTS, (2) GU unlinked NS2B-NS3 Rhodamine tagged protease qHTS, (3) NINDS linked NS2B-NS3 AMC tagged protease qHTS, (4) NINDS linked NS2B-NS3 Rhodamine tagged protease qHTS. Inhibitors of the Zika virus primary screens are confirmed using qRT-PCR secondary assays, mCherry orthogonal assay, and Vero cells viability counterscreen. Cytotoxic compounds identified in the Vero cell viability counterscreen were excluded from the list of potential Zika virus inhibitors. Early Translation Branch (ETB) National Center for Advancing Translational Sciences (NCATS), Rockville, MD National Institute of Health (NIH), Bethesda, Maryland
# Vero Cell Viability Assay: Vero cell cytotoxicity was determined using a luminescent readout with CellTiter Glo reagent (Promega, Madison, WI), which is based on measuring the ATP content within cells. Briefly, 4 uL of Vero cells at 2.5 x 10^5 cells/mL in DMEM containing 4% FBS were dispensed into 1536-well solid bottom tissue treated white plate using a Multidrop Combi dispenser (Thermo Scientific). Plates were incubated at 37 degrees C, 95% humidity, and 5% CO2 overnight to allow for cell attachment. Compounds were dissolved in DMSO at different concentrations and transferred via pintool (Wako Automation), for a final concentration of 57 uM - 0.029 uM. Plates were again incubated for 24 hours, followed by a 2 uL addition of CellTiter Glo. Finally, plates were incubated for 30 minutes at 37 degrees C and 5% CO2 before being read on a ViewLux (Perkin Elmer) for luminescence.
Structure (SMILES),"activity change, negative = cytotoxicity",Potency
O=C(O)c1c(Sc2ccccc2)c2cc(Cl)ccc2n1Cc1ccc(Cl)cc1,-7.82%,
O=C(O)c1ccc(CCCc2ccc(OCCc3ccc(F)cc3)cc2)o1,12.6% [at 31.5 µM],
Cc1ccc2nc(NS(=O)(=O)c3ccc(Cl)cc3)c(Nc3ccc(C(=O)O)cc3)nc2c1,-1.12%,
CN(C)[C@@H]1C(=O)C(C(N)=O)=C(O)[C@@]2(O)C(=O)C3=C(O)c4c(O)cccc4C[C@H]3C[C@@H]12,-8.19%,
CC(=O)O[C@@H]1C[C@]2(C)[C@@]3(CCC4[C@@]5(C)CC[C@H](O[C@@H]6O[C@H](C(=O)O)[C@@H](O)[C@H](O[C@@H]7O[C@H](CO)[C@H](O)[C@H](O)[C@H]7O[C@@H]7O[C@@H](C)[C@H](O)[C@@H](O)[C@H]7O[C@@H]7OC[C@](O)(CO)[C@H]7O)[C@H]6O[C@@H]6O[C@H](CO)[C@H](O)[C@H](O)[C@H]6O)C(C)(C)C5CC[C@]42C)O[C@@H](O)[C@]12C3CC(C)(C)[C@@H](OC(=O)/C=C/c1ccc(O)c(O)c1)[C@@H]2OC(=O)/C=C/c1ccccc1 (stereo not given in full),2.61% [at 7.93 µM],
O=C(Nc1cc(C(F)(F)F)cc(C(F)(F)F)c1)c1cc(Cl)ccc1O,0.248%,
O=C(O)Cn1nnc(-c2cc(N3CCC(Oc4cc(F)ccc4Br)CC3)no2)n1,-3.72%,
O=C(c1cc(O)c(O)c([N+](=O)[O-])c1)c1ccccc1F,-1.36%,
CC(C)=CCCC1(C)C=Cc2c(O)c3c(c(CC=C(C)C)c2O1)OC12C(=CCCC1C(C)(C)O[C@@]2(C/C=C(\C)C(=O)O)C(=O)O)C3=O (stereo not given in full),0.248%,
CO[C@H]1C[C@@H](O[C@@H]2/C(C)=C/C[C@@H]3C[C@@H](C[C@]4(CC[C@H](C)[C@@H](C5CCCCC5)O4)O3)OC(=O)[C@@H]3C=C(C)/C(=N/O)[C@H]4OC/C(=C\C=C\[C@@H]2C)[C@]43O)O[C@@H](C)[C@H]1O,,25.1 µM (active)
CC1(C)CC[C@]2(C(=O)O)CC[C@]3(C)C(=CCC4[C@@]5(C)C[C@@H](O)[C@H](O)C(C)(C)C5CC[C@]43C)C2C1 (stereo not given in full),-2.36% [at 20.9 µM],
O=S(=O)(O)c1ccc2cc(N=Nc3cc(S(=O)(=O)O)c4cccnc4c3O)ccc2c1,5.46%,
O=C(O)Cc1cc(I)c(Oc2ccc(O)c(I)c2)c(I)c1,-1.74%,
CC(Oc1ccccc1)C(=O)Nc1ccc(C(=O)OCc2cc(=O)n3nc(C4CC4)sc3n2)cc1 (stereo not given),-16.1%,
COc1ccc(NS(=O)(=O)c2ccc(NS(=O)(=O)c3ccc4c(c3)OCCO4)cc2)cc1,-23.1%,
CC(C)c1ccc2c(c1)c(SC(C)(C)C)c(CC(C)(C)C(=O)O)n2Cc1ccc(Cl)cc1,,15.8 µM (active)
COc1ccc(-c2ccccc2)cc1NS(=O)(=O)c1cc(Cl)cc(Cl)c1O,-4.47% [at 20.9 µM],
Cc1cc(C(C#N)c2ccc(Cl)cc2)c(Cl)cc1NC(=O)c1cc(I)cc(I)c1O (stereo not given),,31.6 µM (active)
Oc1cc2ccccc2c2ccccc12,,11.2 µM (active)
Cc1ccn(-c2ccc(-c3ncco3)cc2)c(=O)c1-c1ccc2nc(N)ncc2c1,-2.48%,

Structure (SMILES),"activity change, negative = cytotoxicity",Potency
CC(C)(O)c1ccccc1CC[C@@H](SCC1(CC(=O)O)CC1)c1cccc(/C=C/c2ccc3ccc(Cl)cc3n2)c1,0%,
O=C(O)c1ccc2c(ccc3nn(-c4ccc(/C=C/c5ccc(-n6nc7ccc8cc(C(=O)O)ccc8c7n6)cc5[S+](=O)([O-])[O-])c([S+](=O)([O-])[O-])c4)nc32)c1,2.1% [at 31.5 µM],
O=C(N/N=C/c1ccc(O)c(O)c1)c1cc2ccccc2cc1O,-8.44%,
O=C(Nc1ccc([N+](=O)[O-])cc1Cl)c1cc(Cl)ccc1O,,inactive
Cc1nc(C2CCCCC2)c(-c2ccc(S(N)(=O)=O)c(F)c2)o1,1.12%,
CCCCCc1ccc(/C=C/C(=O)Nc2cc(Cl)ccc2C(=O)O)cc1,-16.7% [at 31.5 µM],
O=C1NC(=O)/C(=C/c2cccc(C(F)(F)F)c2)S1,-7.2%,
CCc1oc2ccccc2c1C(=O)c1cc(Br)c(O)c(Br)c1,-18%,
O=C(O)c1ccc(S(=O)(=O)N(Cc2ccc(OC(F)(F)F)cc2)c2ncc(C(F)(F)F)cc2Cl)cc1,-6.33%,
C=C1c2cccc(O)c2C(O)=C2C(=O)[C@]3(O)C(O)=C(C(N)=O)C(=O)[C@@H](N(C)C)[C@@H]3[C@@H](O)[C@H]12,,inactive
O=C(O)c1cccc(-c2ccc(-c3cn(C(=O)N4CCCCC4Cc4ccccc4)nn3)cc2)c1 (stereo not given),7.83% [at 31.5 µM],
COc1cc(C)c(C(=O)OC2C(C)OC(OC3CCC(C)C4C3C=C(C)C3/C(C)=C\CC/C(C)=C/C5(C)C=C(C(=O)O)C(C)CC56OC(=O)/C(=C(\O)C34C)C6=O)C(O)C2O)c(OC)c1 (stereo not given),3.72% [at 10.4 µM],
Cc1cccc(C)c1NS(=O)(=O)c1ccc(NS(=O)(=O)c2ccc3c(c2)OCCO3)cc1,-20.5%,
COc1cccc(-n2nc(C(=O)O)cc2-c2ccc(C3CCCCC3)c(Cl)c2)c1,-0.0617% [at 31.5 µM],
CCOc1ccc(-c2cc(NC(=O)c3c(F)cccc3F)c(C(=O)O)s2)cc1,1.74%,
O=C(Nc1ccc(Oc2ccc(Cl)cc2)c(Cl)c1)c1cc(I)cc(I)c1O,1.12%,
O=C(O)Cc1cccc(OCCCN(Cc2cccc(C(F)(F)F)c2Cl)CC(c2ccccc2)c2ccccc2)c1,-4.01%,
CC[C@H](C)[C@H]1O[C@]2(CC[C@@H]1C)C[C@@H]1C[C@@H](C/C=C(\C)[C@@H](O[C@H]3C[C@H](OC)[C@@H](O[C@H]4C[C@H](OC)[C@@H](O)[C@H](C)O4)[C@H](C)O3)[C@@H](C)/C=C/C=C3\CO[C@@H]4[C@H](O)C(C)=C[C@@H](C(=O)O1)[C@]34O)O2,,11.2 µM (active)
Cc1cc(C)cc(C(=O)N(C)[C@H](Cc2ccc(-c3ccccc3)cc2)C(=O)N[C@@H](Cc2c[nH]c3ccccc23)C(=O)O)c1,0.744%,
COc1cnc(-c2ccc(Cn3c(CC(C)(C)C(=O)O)c(SC(C)(C)C)c4cc(OC[C@@H]5Cc6ccccc6N5C(C)=O)ccc43)cc2)nc1,0.74% [at 31.5 µM],
